The results in this text go back to PubChem BioAssay (Tox21).

Structures are written as SMILES. Inconclusive results are not listed. Entries that show only a call come without a potency. Values without a mark were called inactive. Active and inactive are the calls of the source. Calls come from the whole dose curve.

This test in a line: Nuclear factor erythroid 2-related factor 2/antioxidant responsive element (Nrf2/ARE) small molecule agonists: luciferase reporter gene qHTS assay in human keratinocytes (AID 1919969). Note: nearly all actives have a fitted effect of over 35% in size. Conditions: KeratinoSens HaCaT ARE-luciferase, luminescence, 24 h; series mostly up to 92.4 µM. In general terms: A reporter such as luciferase makes a cellular process visible.

For `CCCCCCCCCCCCCCCCN`, the Potency result is “inactive”.
Take `CCCc1ncc(C[n+]2ccccc2C)c(N)n1`: the Potency entry is “inactive”.
Still for that read-out and setting: the entry for `Cc1ccccc1N=C(N)Nc1ccccc1C` is “inactive”.
Regarding `CC(C)CCCC(C)CC=O` (stereo unspecified), the Potency result is “inactive”.
The same measure, in the same setting: the entry for `CCOC(=O)c1ccccc1OC` is “inactive”; for `Cc1cccc2c1cc1ccc3cccc4ccc2c1c34` it is “inactive”.
Take `CC(C)c1ccc2c(c1)CC[C@H]1[C@](C)(CN)CCC[C@]21C`: the Potency entry was “inactive”.
On to `C=C(C)C(=O)OCCCCCCCCCCCCCCCCCC`, for which the activity, positive = activation is -9.09% [at 19 µM].
For the compound `CC/C(=C(\c1ccc(O)cc1)c1ccc(OCCN(C)C)cc1)c1ccccc1`, the Potency result is “inactive”.
In the case of `C1C2OC2C2C1C1CC2C2OC12` (stereo unspecified), the Potency entry was “inactive”.
Same read-out and setting: next, `Fc1ccccc1[C@@H](F)COC1CCC(Nc2ncnc3[nH]ncc23)CC1` (stereo partly specified): “inactive”.
